D1 antag = blocks dopamine activation of the human D1 receptor; HEK293 TREx D1 cells, calcium flux, dopamine EC80; active compounds read low; 3.2% of 360,000 active; activity change, negative = inhibition, % at 10 µM; P21728; in the data active = activity change below about -30%; note: % is set by controls: 0 for no effect and ±100 for the full control effect
Target sequence (P21728 whole entry, looked up): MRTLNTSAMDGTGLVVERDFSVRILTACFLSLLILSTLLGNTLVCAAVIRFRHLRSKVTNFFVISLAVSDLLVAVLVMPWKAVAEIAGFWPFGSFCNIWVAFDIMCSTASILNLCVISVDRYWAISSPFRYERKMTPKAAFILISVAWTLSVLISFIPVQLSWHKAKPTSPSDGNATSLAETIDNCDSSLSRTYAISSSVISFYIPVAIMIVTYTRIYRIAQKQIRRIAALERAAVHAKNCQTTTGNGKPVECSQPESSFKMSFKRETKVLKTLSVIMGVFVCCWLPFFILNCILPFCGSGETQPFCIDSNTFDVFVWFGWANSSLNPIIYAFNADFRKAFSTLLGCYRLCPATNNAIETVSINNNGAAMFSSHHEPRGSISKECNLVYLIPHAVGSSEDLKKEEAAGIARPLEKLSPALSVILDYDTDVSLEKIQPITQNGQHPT
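Antagonism measured as reduced calcium response to an EC80 dopamine addition following 180 s compound pre-read; cells were inducible HEK293 Trex D1 plated overnight at 30 C, read kinetically at 1 cycle/sec.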
D1 agonist = human D1 receptor agonism. P21728. HEK293 T-REx D1 cells, calcium flux, agonist mode. activation, % at 2 µM. 1% of 360,000 active. AID 504660; in the data active = activation above about 30%; note: 0% is about no effect
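Tetracycline-induced HEK293 TREx D1 cells, force-coupled to calcium signalling, were dye-loaded with a no-wash calcium kit. Compound was pin-added after a 10 s baseline. Fluorescence was read kinetically at 1 cycle/s for 180 s, with calcium rises flagged as agonism.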
DRD3 antagonist = D3 dopamine receptor (human) antagonism | 2.5% of 360,000 active | max response, negative = inhibition, % | P35462 | D3R cells, DiscoveRx beta-arrestin luminescence, antagonist mode; active compounds read low; in the data active = max response below about -50%; inconclusive = no clear call, values can overlap the other calls; note: % is set by controls: 0 for no effect and ±100 for the full control effect
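Cells plated overnight at 1500 cells/well, then exposed to library compounds with dopamine controls for 90 minutes at 37 degrees C. DiscoveRx reagent added for 30–60 minutes at room temperature; luminescence read, quantitative HTS format.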
D1 PAM = potentiators of human D1 dopamine receptor; P21728; HEK293 TREx D1 cells, calcium flux, dopamine EC20 potentiation; potentiation, % at 10 µM; 0.036% of 360,000 active; AID 504651; in the data active = potentiation above about 30%; note: 0% is about no effect
D3 ag = D3 dopamine receptor (human) agonism. 0.58% of 410,000 active. AID 652048. D3R DiscoveRx beta-arrestin cells, luminescence, 90 min. max activation, %; in the data active = max activation above about 30%; note: 0% is about no effect
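Cells at 1500/well, incubated overnight, then treated with pinned compounds (dopamine as control) for 90 min at 37 degrees C. DiscoveRx reagent added for 30 - 60 minutes at room temperature; luminescence read.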
Active calls of the source: *; ? = inconclusive; · = not tested or not shown; ! = not confirmed by another sample. Only some compounds are listed: those with a hit (about 6.1% of all), similar ones and a draw of the others.

SMILES	D1 antag	D1 agonist	DRD3 antagonist	D1 PAM	D3 ag
O=C(NCCCN1CCc2ccccc2C1)C1CCN(S(=O)(=O)N2CCC3(CC2)OCCO3)CC1	2	1	-65*	-5	-12
COc1ccc(CC(=O)Oc2ccc(C)cc2Br)cc1OC	-32*	12	7	-4	3
CC1CCN(S(=O)(=O)N2CCC(C(=O)NCc3ccccc3Cl)CC2)CC1	-1	-2	·	-3	-9
N#C/C(=C\c1ccco1)C(=O)NCc1ccccc1	0	0	-8	-4	-1
CCC(C)NC(=O)c1cc(Sc2cccc(Cl)c2)nc2ccccc12 (centres undefined)	-61*	19	·	-2	24
Cc1ccc(C(CNC(=O)c2ccco2)N2CCN(C)CC2)cc1 (centres undefined)	-12	0	-57*	-19	-9
C=CCc1c(OC)ccc2ccc(=O)oc12	-10	2	-57*	-5	-8
CCOC(=O)N1CCN(CC(=O)Nc2sc(CC)cc2C(=O)c2ccc(OC)cc2)CC1	-31*	8	3	2	14
COc1cc(C2C(C#N)=C(N)Oc3c2c(-c2ccccc2)nn3-c2ccccc2)cc(OC)c1OC (centres undefined)	-26	10	0	-3	1
CCCCn1c(SCC(=O)c2ccccc2)nc2ccsc2c1=O	1	6	27	8	59*
COC(=O)C(Cc1c[nH]c2ccccc12)NC(=O)CNC(C)=O (centres undefined)	0	2	-53*	2	1
CCN(CC)C(=O)C1=C(C)N(Cc2ccc(OC)cc2)C(=O)C(CC(=O)NCCCN(C)C)C1 (centres undefined)	·	·	2	·	4
CCN(CC)S(=O)(=O)c1ccc(N2CCN(c3ccccc3O)CC2)nc1	-6	7	6	-2	7
Cc1ccc2oc(=O)c3cc(C(=O)NCCCOC(C)C)sc3c2c1	7	3	·	0	4
COc1ccc(-c2noc(N3CCC(C(=O)N4CCN(c5ccccc5F)CC4)CC3)n2)cc1	-3	0	·	2	4
CC1(C)N=C(N)N=C(N)N1c1ccc(OCCCOc2ccccc2)c(Cl)c1	-2	4	-2	-4	1
O=C(CCc1ccccc1)Nc1nc2c(F)cc(F)cc2s1	-5	0	13	-2	5
CCC(=O)Nc1ccc(N2CCN(C(=O)c3cccs3)CC2)cc1	14	2	-23	3	-2
COc1ccc2cc(CN(CCCN3CCOCC3)Cc3nnnn3C3CCCCC3)c(=O)[nH]c2c1	-7	2	-50*	-3	-35
CCOC(=O)N1CCC(Nc2c(OCC)c(=O)c2=O)CC1	-34*	3	23	-4	-2
O=S1(=O)CC(N2CCCCC2)CN1Cc1cn(Cc2ccc(F)cc2)nn1 (centres undefined)	·	·	6	·	0
Cc1ccc2[nH]c(CSc3nnc(NC(=O)COc4ccccc4F)s3)cc(=O)c2c1	-5	-1	·	0	-2
Cc1ccsc1/C=C/C1=NCCCN1C	7	2	-52*!	-6	-45
CCOc1ccc(NC(=O)Nc2cc(C)ccc2F)cc1	-5	0	30	3	-13
CCCCCCNC(=O)c1cn(CC)c2cc(N3CCN(C)CC3)c(F)cc2c1=O	-50*	87*	-25	-13	-6
COc1ccc(OCC(=O)Nc2cc(-c3nn(C)c(=O)c4ccccc34)ccc2OC)cc1	3	3	-62*	5	4
Cc1nc(Nc2ccc(Cl)cc2)c(C#N)c(=O)[nH]1	0	0	6	-3	3
Cc1cc(Br)c(OCc2ccc(C(=O)N/N=C/c3ccc[nH]3)cc2)c(Br)c1	0	3	?	-16	-1
O=C(CCS(=O)(=O)c1nc(-c2ccc3c(c2)OCO3)cc(C(F)(F)F)n1)Nc1ccc(F)c(Cl)c1	-6	5	·	-1	-24
CCn1c(SCCN2CCCCC2)nnc1-c1ccc(S(=O)(=O)N2CCOCC2)cc1	-17	3	-74*	-1	-8
